From PubChem BioAssay
GPT2 inh: blocks human glutamate pyruvate transaminase 2. Q8TD30. 100,000 compounds, 0.25% hits. Potency, µM (series often up to 57.7 µM), for the others: at the highest dose activity change, negative = inhibition, actives largely listed as inhibitors. Recombinant GPT2, coupled pyruvate oxidase/HRP Amplex Red fluorescence; note: nearly all actives have a fitted effect of over 60% in size
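Fluorescence read-out: pyruvate from GPT2 turnover coupled to pyruvate oxidase, HRP and Amplex Red (0.2mM ThPP, 0.2U/mL PO and HRP, 50uM Amplex final). Substrates 250uM a-KG, 2mM L-alanine; enzyme 10ng/uL; 30 min RT.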
hNpr1 antagonist: human Npr1 receptor antagonism; Potency, µM (series often up to 46.3 µM), for the others: at the top dose activity change, negative = inhibition, hits mostly inhibitors; 76,000 compounds, 1.6% hits; P16066; HEK293 hNpr1 GloSensor cGMP, ANP-stimulated luminescence; calls by dose curve; note: nearly all actives have a fitted effect of over 60% in size
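Compound pre-incubated 30 min at room temperature on GloSensor-loaded HEK293 cells stably carrying hNpr1 and the pGS-40F cGMP biosensor. Stimulation uses hNppA at 0.1 nM final; luminescence is taken at baseline and 20 min post-agonist.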
Luciferase inh: inhibitors of firefly (Photinus pyralis) luciferase. purified P. pyralis luciferase, luminescence, biochemical. Potency, µM (series often up to 115 µM), usual class: inhibitors. 76,000 compounds, 2.5% hits. AID 1347043; note: nearly all actives have a fitted effect of over 65% in size
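Cell-free enzyme assay, 10nM P. pyralis luciferase, luciferin and ATP each at 10uM. Inhibition profiled over a 6-point titration, read as luminescence.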
NIH3T3 tox: cytotoxic compounds in NIH 3T3 cells; NIH 3T3 viability, CellTiter-Glo ATP luminescence, 48-72 h; Potency, µM (highest dose often 96.7 µM), for inactives: top-dose activity change, negative = cytotoxicity, most hits filed as inhibitors; 94,000 compounds, 4.3% hits; note: nearly all actives have a fitted effect of over 55% in size
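First NIH 3T3 cells are plated at 400 cells/well; next compound is pinned in; then plates incubate 48 or 72 hr at 37 °C; finally CellTiter-Glo is added and luminescence read after 10 min.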
HEK cytotox: kills HEK 293 cells | AID 1345083 | Potency, µM (titrated, usually from 115 µM), without a hit: at the highest dose activity change, negative = cytotoxicity, hits mostly inhibitors | 94,000 compounds, 6.6% hits | HEK 293 viability, ATP luminescence (CellTiter-Glo), 48-72 h; note: nearly all actives have a fitted effect of over 60% in size
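HEK 293 seeded at 250 cells/well receive compound via pintool. After 48 or 72 hr at 37 degree Celsius, 5% CO2 and 95% humidity, CellTiter-Glo is dispensed and luminescence read following 10 min at room temperature.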
Numbers without * were called inactive; i = inactive; u = inconclusive; x = no result shown; [ ] = remark or other dose. The list is not random: actives were taken first. Their share in the collection is about 10%. Unless noted, calls come from the whole dose curve; as a rule, active = well fitted curve in the direction sought with a large enough effect; inconclusive = small, poorly fitted or top-dose-only effect, or another doubt; inactive = no such curve, though single readings can be large; an effect the other way counts as inactive or inconclusive. % is set by controls: 0 for no effect and ±100 for the full control effect; potency is the fitted concentration of half-maximal effect.

SMILES	GPT2 inh	hNpr1 antagonist	Luciferase inh	NIH3T3 tox	HEK cytotox
O=C(c1cnc2n1CCN(CCc1ccccc1)CC2)N1CCC(c2ccccc2)CC1	-6%[88.5 µM]	u	i	u	79µM*
Cc1ccc(NC(=O)N2Cc3[nH]cnc3C[C@H]2c2nc(C(C)C)no2)cc1	i	6%[70.6 µM]	u	-13%[174 µM]	4%[172 µM]
Clc1ccc(-c2nnc([C@H]3CCN(Cc4ccco4)C3)o2)cc1	-6%[88.5 µM]	-6%[70.6 µM]	45µM*	-37%[174 µM]	-21%[172 µM]
COc1ccccc1Nc1ccnc(N2CCC(NC(=O)Cc3ccc(F)cc3)CC2)n1	-16%	x	x	u	45µM*
COc1cccc(-c2cc(-c3ccccc3)nc3c(C)noc23)c1	4%[88.5 µM]	1%[70.6 µM]	i	u	u
COc1ccc(CC(=O)N2CCC(N3C(=O)c4c(c(C)nn4-c4ccccc4)C3C(C)C)C2)cc1 (stereo not drawn)	x	x	x	40µM*	u
Cc1ccc(C)c(C(=O)N2CCN(C(=O)c3nnn4c3COC(c3ccccc3)C4)CC2)c1 (stereo not drawn)	-1%	-22%	i	-15%	40µM*
OC[C@@H]1CN(Cc2ccc(F)cc2)C[C@H]1c1nc(-c2ccncc2)no1	-21%	14µM*	u	u	u
O=C(NCc1ccccc1)C1=NO[C@@H]2CN(Cc3cccc(F)c3)C[C@H]12	i	0%[70.6 µM]	i	u	45µM*
O=c1cc(N2CCOCC2)oc2c(-c3cccc4[nH]ccc34)nccc12	i	7%[70.6 µM]	i	8.9µM*	u
COc1ccc([C@H]2C[C@@H](O)[C@@H](O)[C@@H]2NCc2ccc(Cl)cc2)cc1	u	-21%[70.6 µM]	i	u	100µM*
COc1ccccc1Nc1ccnc(N2CCN(C(=O)c3cccc(Cl)c3)CC2)n1	i	x	x	u	u
COc1ccc(S(=O)(=O)N2CCc3c(C(=O)NCc4ccccn4)cccc32)cc1	i	u	i	u	35µM*
O[C@@H]1CC(CNCc2ccc(F)cc2)(COc2cccnc2)C[C@@H]1O (stereo partly drawn)	u	0%[70.6 µM]	i	-18%[174 µM]	-7%[172 µM]
Cn1ncc2c(C(=O)Nc3ccccc3F)cc(-c3ccccc3F)nc21	x	x	x	-21%	u
CC(=O)N(C1CC1)C1CCOC2(CCN(C(=O)c3cc(C)n(C)n3)CC2)C1 (stereo not drawn)	i	x	x	-19%	-3%
Cn1c2c(c3ccccc31)CN(C(=O)NC1CCCCC1)CC2	2%	-7%	i	32µM*	45µM*
COc1ccc(CNC(=O)[C@@H]2CCC[C@@H](NCc3cccc(Cl)c3)CN(C)C(=O)C2)cc1	-3%	-19%	i	u	u
COCCCNC(=O)c1ccc2nnc(-c3ccc(F)cc3)n2c1	i	x	x	i	i
COc1ccc(C(=O)N(CC2CC2)CC2CN(C(=O)Nc3ccccc3)CCO2)cc1OC (stereo not drawn)	i	1%	i	u	28µM*
COCCNC(=O)c1cc(-c2cccc(C(F)(F)F)c2)c2nncn2n1	4%	x	x	-12%	3%
O=S(=O)(NC[C@H]1Cn2c(-c3ccc(F)cc3)cnc2CO1)c1ccc(Cl)cc1	-11%[88.5 µM]	u	i	u	100µM*
Cc1ccc(-c2ccc3nnc(CNC(=O)c4cccc(C(F)(F)F)c4)n3n2)cc1	5%	0%	i	1%	-1%
COc1ccc(OC)c(NC(=O)C2CCc3nc(N4CCN(C(C)=O)CC4)sc3C2)c1 (stereo not drawn)	2%	-18%	i	-26%	u
O=C(c1cccc(Cl)c1)N1CCC(C(=O)N2CCC(c3nc4ncccc4[nH]3)CC2)CC1	-32%	x	x	-21%	u
COc1ccc(NC(=O)c2cccc3c2CCN3C(=O)c2ccc(F)cc2)cc1OC	-7%	-30%	u	2%	-2%
CN1CCc2c([nH]c3ccccc23)C12CCN(C(=O)c1cccn1C)CC2	3%	8%	i	-26%	u
